# Test results: the supplement of paper PMC10849652
# Of roughly 7,900 targets only a part is listed; those with a hit were picked by preference. About 0.6% of all pairs of compound and target were hits. Values without a mark were called inactive.
# Assays:
# Assay in all cases: log2 fold change, soluble protein after heating vs DMSO (PISA); higher = thermal stabilisation; K562 cells, 10 uM, 30 min; active = over 0.2 and 3.5 SD of the protein, either way, in both replicates (recomputed)
# saracatinib = compound: CN1CCN(CCOc2cc(OC3CCOCC3)c3c(Nc4c(Cl)ccc5c4OCO5)ncnc3c2)CC1 [saracatinib]
# Procedure, shortened: (§1)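 Aliquots of K562 cells (2×10^6 cells/mL) treated with 10 μM compound for 30 min were heated for 3 min over 48°C-58°C. After pooling and extraction in PBS with 0.5% NP-40 at 4°C, soluble protein from a 21,000xg, 90 min spin was quantified by TMTpro 16plex LC-MS/MS with channel sums equalised. Thermal stability is expressed against control samples, from duplicates, as a log2 fold change.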
# sotrastaurin = compound: CN1CCN(c2nc(C3=C(c4c[nH]c5ccccc45)C(=O)NC3=O)c3ccccc3n2)CC1 [sotrastaurin]
# Procedure, shortened: as §1
# alvocidib = compound: CN1CC[C@H](c2c(O)cc(O)c3c(=O)cc(-c4ccccc4Cl)oc23)[C@H](O)C1 [alvocidib]
# Procedure, shortened: as §1
# Tubastatin A = compound: CN1CCc2c(c3ccccc3n2Cc2ccc(C(=O)NO)cc2)C1 [Tubastatin A]
# Procedure, shortened: as §1
# [1] = compound: CNC(=O)C1=CC=CC=C1NC2=NC(=NC=C2Cl)NC3=C(C=C(C=C3)N4CCOCC4)OC
# Procedure, shortened: as §1
# defactinib = compound: CNC(=O)c1ccc(Nc2ncc(C(F)(F)F)c(NCc3nccnc3N(C)S(C)(=O)=O)n2)cc1 [defactinib]
# Procedure, shortened: as §1
# rucaparib = compound: CNCc1ccc(-c2[nH]c3cc(F)cc4c3c2CCNC4=O)cc1 [rucaparib]
# Procedure, shortened: as §1
# [2] = compound: CNc1nc(-c2ccc3c(N)n[nH]c3c2)cc(N2C[C@@H](C(=O)NC3CCCCC3)CC[C@H]2C)n1
# Procedure, shortened: as §1
# encorafenib = compound: COC(=O)N[C@@H](C)CNc1nccc(-c2cn(C(C)C)nc2-c2cc(Cl)cc(NS(C)(=O)=O)c2F)n1 [encorafenib]
# Procedure, shortened: as §1
# [3] = compound: COC(=O)[C@H](CCSC)NC(=O)C1=C(C=C(C=C1)NC[C@H](CS)N)C2=CC=CC=C2
# Procedure, shortened: as §1
# [4] = compound: COC1=CC=C(C=C1)CN2C=CC3=C2C=C(C=C3)C(=O)NO
# Procedure, shortened: as §1
# filanesib = compound: CON(C)C(=O)N1N=C(c2cc(F)ccc2F)S[C@@]1(CCCN)c1ccccc1 [filanesib]
# Procedure, shortened: as §1
# zotarolimus = compound: CO[C@H]1C[C@@H]2CC[C@@H](C)[C@@](O)(O2)C(=O)C(=O)N2CCCC[C@H]2C(=O)O[C@H]([C@H](C)C[C@@H]2CC[C@H](n3cnnn3)[C@H](OC)C2)CC(=O)[C@H](C)/C=C(\C)[C@@H](O)[C@@H](OC)C(=O)[C@H](C)C[C@H](C)/C=C/C=C/C=C/1C [zotarolimus]
# Procedure, shortened: as §1
# idasanutlin = compound: COc1cc(C(=O)O)ccc1NC(=O)[C@@H]1N[C@@H](CC(C)(C)C)[C@](C#N)(c2ccc(Cl)cc2F)[C@H]1c1cccc(Cl)c1F [idasanutlin]
# Procedure, shortened: as §1
# alisertib = compound: COc1cc(Nc2ncc3c(n2)-c2ccc(Cl)cc2C(c2c(F)cccc2OC)=NC3)ccc1C(=O)O [alisertib]
# Procedure, shortened: as §1
# [5] = compound: COc1cc2nc(-c3cc(F)ccc3O)nc(N[C@@H]3CNC[C@H]3C(C)(C)O)c2cc1OC
# Procedure, shortened: as §1
# gefitinib = compound: COc1cc2ncnc(Nc3ccc(F)c(Cl)c3)c2cc1OCCCN1CCOCC1 [gefitinib]
# Procedure, shortened: as §1
# [6] = compound: COc1cccc2cc(-c3nc([C@H]4CC[C@H](C(=O)O)CC4)n4ncnc(N)c34)[nH]c12
# Procedure, shortened: as §1
# lapatinib = compound: CS(=O)(=O)CCNCc1ccc(-c2ccc3ncnc(Nc4ccc(OCc5cccc(F)c5)c(Cl)c4)c3c2)o1 [lapatinib]
# Procedure, shortened: as §1
# pictilisib = compound: CS(=O)(=O)N1CCN(Cc2cc3nc(-c4cccc5[nH]ncc45)nc(N4CCOCC4)c3s2)CC1 [pictilisib]
# Procedure, shortened: as §1
# UniProt Q15796, sequence (Q15796 whole entry, looked up): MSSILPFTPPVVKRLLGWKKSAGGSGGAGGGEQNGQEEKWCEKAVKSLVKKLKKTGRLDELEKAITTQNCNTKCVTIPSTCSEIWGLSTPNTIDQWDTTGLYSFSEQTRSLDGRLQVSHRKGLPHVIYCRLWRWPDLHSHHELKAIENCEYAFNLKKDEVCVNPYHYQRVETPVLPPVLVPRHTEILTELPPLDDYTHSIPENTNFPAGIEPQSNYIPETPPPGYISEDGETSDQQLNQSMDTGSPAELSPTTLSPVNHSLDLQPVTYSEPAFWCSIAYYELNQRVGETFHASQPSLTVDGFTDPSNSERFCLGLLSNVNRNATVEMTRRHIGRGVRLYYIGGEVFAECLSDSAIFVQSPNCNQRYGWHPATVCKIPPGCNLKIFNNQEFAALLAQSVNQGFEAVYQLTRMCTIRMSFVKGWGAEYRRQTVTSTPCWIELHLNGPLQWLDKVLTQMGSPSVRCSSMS
# UniProt Q9ULP9, sequence (Q9ULP9 whole entry, looked up): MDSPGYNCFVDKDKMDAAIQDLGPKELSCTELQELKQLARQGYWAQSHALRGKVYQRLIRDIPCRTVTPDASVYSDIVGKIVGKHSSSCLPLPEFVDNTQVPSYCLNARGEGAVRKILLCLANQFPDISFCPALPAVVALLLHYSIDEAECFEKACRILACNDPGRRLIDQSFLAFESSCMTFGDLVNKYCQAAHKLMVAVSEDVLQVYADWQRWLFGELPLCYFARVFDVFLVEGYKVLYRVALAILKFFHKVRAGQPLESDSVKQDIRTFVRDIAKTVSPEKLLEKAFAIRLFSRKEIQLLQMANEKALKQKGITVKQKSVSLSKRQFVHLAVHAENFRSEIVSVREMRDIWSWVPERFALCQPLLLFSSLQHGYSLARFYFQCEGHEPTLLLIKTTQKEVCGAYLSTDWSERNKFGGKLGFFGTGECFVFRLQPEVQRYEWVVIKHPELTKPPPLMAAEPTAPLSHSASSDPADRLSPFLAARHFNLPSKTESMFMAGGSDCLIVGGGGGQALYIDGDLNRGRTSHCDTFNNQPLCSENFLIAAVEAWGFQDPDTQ
# UniProt P62318, sequence (P62318 whole entry, looked up): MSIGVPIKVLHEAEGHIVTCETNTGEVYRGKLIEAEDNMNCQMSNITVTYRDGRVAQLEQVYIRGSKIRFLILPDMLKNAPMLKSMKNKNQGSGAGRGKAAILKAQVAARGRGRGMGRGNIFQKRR
# UniProt O94901, sequence (O94901 whole entry, looked up): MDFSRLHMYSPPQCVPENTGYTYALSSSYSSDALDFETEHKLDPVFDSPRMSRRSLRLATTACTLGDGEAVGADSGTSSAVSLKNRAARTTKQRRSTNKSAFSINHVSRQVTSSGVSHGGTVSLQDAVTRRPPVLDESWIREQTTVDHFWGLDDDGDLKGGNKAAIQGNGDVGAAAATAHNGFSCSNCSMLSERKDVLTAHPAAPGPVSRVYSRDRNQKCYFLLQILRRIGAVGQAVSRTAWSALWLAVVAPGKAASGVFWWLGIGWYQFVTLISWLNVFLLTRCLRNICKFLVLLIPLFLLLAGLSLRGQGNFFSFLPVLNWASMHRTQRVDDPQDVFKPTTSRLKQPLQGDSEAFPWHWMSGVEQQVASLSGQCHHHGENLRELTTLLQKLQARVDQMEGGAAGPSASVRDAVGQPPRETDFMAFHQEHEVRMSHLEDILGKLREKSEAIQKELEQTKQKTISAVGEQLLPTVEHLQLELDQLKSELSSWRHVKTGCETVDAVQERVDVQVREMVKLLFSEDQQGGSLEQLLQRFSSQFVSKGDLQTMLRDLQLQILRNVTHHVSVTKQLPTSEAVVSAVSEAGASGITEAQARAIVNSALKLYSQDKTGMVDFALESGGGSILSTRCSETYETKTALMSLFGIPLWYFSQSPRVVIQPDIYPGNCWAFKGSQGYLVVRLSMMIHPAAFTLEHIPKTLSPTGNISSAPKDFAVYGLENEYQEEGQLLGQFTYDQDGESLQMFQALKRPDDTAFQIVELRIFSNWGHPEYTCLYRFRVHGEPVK
# UniProt Q9BW92, sequence (Q9BW92 whole entry, looked up): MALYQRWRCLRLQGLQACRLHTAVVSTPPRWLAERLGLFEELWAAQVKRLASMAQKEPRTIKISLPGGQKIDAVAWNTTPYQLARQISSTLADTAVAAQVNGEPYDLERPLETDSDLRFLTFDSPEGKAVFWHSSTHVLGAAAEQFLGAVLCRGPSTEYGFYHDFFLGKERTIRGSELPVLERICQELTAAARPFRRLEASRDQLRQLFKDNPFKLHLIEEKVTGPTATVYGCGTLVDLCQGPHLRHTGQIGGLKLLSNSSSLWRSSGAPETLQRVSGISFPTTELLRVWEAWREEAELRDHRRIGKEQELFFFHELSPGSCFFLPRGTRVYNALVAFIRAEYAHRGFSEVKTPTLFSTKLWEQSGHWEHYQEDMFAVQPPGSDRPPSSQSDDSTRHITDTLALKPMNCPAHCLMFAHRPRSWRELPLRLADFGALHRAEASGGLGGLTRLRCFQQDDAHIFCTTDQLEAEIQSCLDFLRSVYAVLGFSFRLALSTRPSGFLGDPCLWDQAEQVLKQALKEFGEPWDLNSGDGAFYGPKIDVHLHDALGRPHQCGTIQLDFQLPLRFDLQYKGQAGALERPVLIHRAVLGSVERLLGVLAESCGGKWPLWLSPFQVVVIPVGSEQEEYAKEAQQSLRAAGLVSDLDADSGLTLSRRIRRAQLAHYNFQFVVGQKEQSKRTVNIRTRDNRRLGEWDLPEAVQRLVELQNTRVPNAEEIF
# UniProt Q01130, sequence (Q01130 whole entry, looked up): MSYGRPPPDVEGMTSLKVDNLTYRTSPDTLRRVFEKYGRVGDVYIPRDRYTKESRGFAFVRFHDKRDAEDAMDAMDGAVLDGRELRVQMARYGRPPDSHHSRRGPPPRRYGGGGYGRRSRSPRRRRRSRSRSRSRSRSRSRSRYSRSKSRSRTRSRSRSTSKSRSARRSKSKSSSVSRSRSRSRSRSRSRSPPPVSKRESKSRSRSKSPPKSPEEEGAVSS
# UniProt Q9UH99, sequence (Q9UH99 whole entry, looked up): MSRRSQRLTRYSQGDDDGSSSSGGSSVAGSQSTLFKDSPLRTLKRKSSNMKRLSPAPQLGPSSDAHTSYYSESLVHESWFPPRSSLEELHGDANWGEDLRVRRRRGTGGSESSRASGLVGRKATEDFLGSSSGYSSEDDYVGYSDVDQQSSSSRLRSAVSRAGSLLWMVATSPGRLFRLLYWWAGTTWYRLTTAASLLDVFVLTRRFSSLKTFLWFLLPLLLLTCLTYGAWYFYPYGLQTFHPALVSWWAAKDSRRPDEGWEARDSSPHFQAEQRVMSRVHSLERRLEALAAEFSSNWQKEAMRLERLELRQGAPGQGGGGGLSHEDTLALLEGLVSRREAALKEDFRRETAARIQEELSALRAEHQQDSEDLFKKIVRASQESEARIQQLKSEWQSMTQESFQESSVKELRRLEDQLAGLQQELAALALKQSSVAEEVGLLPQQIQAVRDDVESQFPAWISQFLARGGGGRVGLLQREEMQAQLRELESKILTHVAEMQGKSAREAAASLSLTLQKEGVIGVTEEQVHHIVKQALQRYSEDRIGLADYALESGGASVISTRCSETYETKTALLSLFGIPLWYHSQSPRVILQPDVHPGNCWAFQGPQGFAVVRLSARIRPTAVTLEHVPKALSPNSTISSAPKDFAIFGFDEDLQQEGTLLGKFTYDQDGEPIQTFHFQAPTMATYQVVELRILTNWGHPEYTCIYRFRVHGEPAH
# UniProt O00193, sequence (O00193 whole entry, looked up): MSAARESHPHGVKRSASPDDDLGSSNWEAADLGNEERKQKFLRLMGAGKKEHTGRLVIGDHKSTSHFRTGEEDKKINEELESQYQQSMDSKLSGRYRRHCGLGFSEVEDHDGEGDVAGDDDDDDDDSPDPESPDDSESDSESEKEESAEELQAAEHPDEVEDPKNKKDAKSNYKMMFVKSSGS
# UniProt P42226, sequence (P42226 whole entry, looked up): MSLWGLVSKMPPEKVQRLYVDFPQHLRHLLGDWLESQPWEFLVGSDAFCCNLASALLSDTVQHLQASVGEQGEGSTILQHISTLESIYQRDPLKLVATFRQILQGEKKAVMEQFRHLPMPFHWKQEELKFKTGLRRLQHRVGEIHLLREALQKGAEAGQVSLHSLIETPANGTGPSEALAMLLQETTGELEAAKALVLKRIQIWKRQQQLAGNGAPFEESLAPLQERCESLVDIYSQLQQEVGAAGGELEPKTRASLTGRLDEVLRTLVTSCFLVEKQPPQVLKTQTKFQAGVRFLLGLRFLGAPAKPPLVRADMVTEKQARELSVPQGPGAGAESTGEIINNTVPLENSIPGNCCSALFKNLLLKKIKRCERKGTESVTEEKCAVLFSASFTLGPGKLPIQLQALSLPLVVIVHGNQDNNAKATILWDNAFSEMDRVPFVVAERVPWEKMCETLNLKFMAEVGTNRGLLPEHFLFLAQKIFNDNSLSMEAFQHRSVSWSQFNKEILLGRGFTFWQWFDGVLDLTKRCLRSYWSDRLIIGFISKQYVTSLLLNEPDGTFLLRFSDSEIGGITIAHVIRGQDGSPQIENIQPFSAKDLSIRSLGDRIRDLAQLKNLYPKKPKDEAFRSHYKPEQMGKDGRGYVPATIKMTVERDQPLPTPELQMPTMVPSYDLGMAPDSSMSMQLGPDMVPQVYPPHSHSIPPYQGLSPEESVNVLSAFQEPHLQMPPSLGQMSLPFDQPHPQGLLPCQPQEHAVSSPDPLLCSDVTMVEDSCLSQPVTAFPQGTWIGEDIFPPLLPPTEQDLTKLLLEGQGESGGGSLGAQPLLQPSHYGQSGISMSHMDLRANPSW
# UniProt Q96DI7, sequence (Q96DI7 whole entry, looked up): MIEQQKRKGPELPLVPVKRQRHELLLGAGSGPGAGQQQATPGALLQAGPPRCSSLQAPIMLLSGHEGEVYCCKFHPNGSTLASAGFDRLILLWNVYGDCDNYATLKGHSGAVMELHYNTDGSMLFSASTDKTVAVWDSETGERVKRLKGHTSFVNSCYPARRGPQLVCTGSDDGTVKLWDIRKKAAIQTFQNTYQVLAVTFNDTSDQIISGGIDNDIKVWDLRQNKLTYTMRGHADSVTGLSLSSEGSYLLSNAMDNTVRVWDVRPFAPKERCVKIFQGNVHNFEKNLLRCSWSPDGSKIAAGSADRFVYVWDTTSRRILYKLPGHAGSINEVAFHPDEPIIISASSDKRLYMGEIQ
Target,log2 fold change (saracatinib),log2 fold change (sotrastaurin),log2 fold change (alvocidib),log2 fold change (Tubastatin A),log2 fold change [1],log2 fold change (defactinib),log2 fold change (rucaparib),log2 fold change [2],log2 fold change (encorafenib),log2 fold change [3],log2 fold change [4],log2 fold change (filanesib),log2 fold change (zotarolimus),log2 fold change (idasanutlin),log2 fold change (alisertib),log2 fold change [5],log2 fold change (gefitinib),log2 fold change [6],log2 fold change (lapatinib),log2 fold change (pictilisib)
SMAD2 (UniProt Q15796),0.001,-0.235,-0.316,0.016,0.025,-0.142,0.043,0.039,-0.045,-0.052,-0.011,0.091,0.043,0,0.032,-0.016,0.117,-0.032,0.043,0.102
SRSF2 (UniProt Q01130),-0.008,0.089,0.218,-0.034,-0.1,0.052,0.078,-0.001,-0.013,0.076,-0.071,0.118,0,0.123,-0.076,-0.003,0.038,0.024,0.039,0.027
STAT6 (UniProt P42226),0.087,0.115,-0.153,0.101,0.029,-0.121,0.076,0.201,0.189,-0.168,0.019,0.091,0.055,0.102,0.094,0.002,0.014,0.155,-0.016,-0.13
SPPL2B (UniProt Q8TCT7),-0.009,0.074,-0.02,-0.031,0.026,-0.014,-0.036,-0.06,0.029,0.069,0.025,-0.223,-0.016,-0.01,-0.113,-0.05,-0.061,0.084,-0.002,0.292 (active)
TBC1D24 (UniProt Q9ULP9),-0.025,-0.016,-0.379 (active),-0.044,-0.075,-0.106,-0.148,0.077,-0.011,-0.005,0.032,-0.145,0.006,-0.127,-0.102,-0.028,0.007,0.05,0.032,-0.082
SMPD4 isoform 4 (UniProt Q9NXE4),0.154,-0.082,-0.174,0.007,-0.041,-0.056,0.043,-0.071,-0.081,0,0.051,-0.223,0.011,-0.049,0.145,-0.109,0.02,-0.043,-0.013,-0.034
SUN2 (UniProt Q9UH99),-0.029,-0.09,0.015,0.053,-0.068,-0.05,0.03,-0.066,0.067,0.023,0.028,0.013,0.017,0.077,-0.044,-0.194,-0.078,-0.007,0.066,0.071
SUN1 isoform 9 (UniProt O94901),-0.023,-0.178,0,-0.048,-0.108,0.049,0.083,-0.038,-0.018,-0.029,-0.062,0.084,0.162,0.02,-0.059,-0.14,-0.053,0.122,0.052,-0.002
SNX5 (UniProt Q9Y5X3),0,-0.006,-0.061,-0.013,-0.117,-0.014,-0.054,0.012,0.03,0.006,-0.06,-0.172,0.015,-0.015,-0.012,-0.066,-0.136,0.008,0.01,-0.085
SMARCAD1 isoform 2 (UniProt Q9H4L7),-0.086,-0.043,-0.243,0.053,0.016,-0.099,-0.056,0.035,0.029,-0.023,0.027,-0.098,0.028,-0.073,-0.026,0.06,-0.062,-0.004,0.026,0.07
SNRPD3 (UniProt P62318),0.004,0.068,0.069,-0.097,0.038,0.137,0.017,-0.098,-0.027,-0.003,-0.169,0.152,-0.051,0.025,-0.132,0.039,-0.019,0.023,0.028,0.064
SSR4 (UniProt P51571),-0.008,0.013,-0.035,0.006,0.014,0.015,0,0.004,-0.028,-0.007,-0.015,-0.052,0.036,-0.012,-0.004,0.08,-0.023,0.047,-0.05,0.106
SNRNP40 (UniProt Q96DI7),0.068,-0.01,0.143,-0.092,0.045,0.128,0.012,-0.03,0.039,-0.034,-0.039,0.08,-0.015,0.007,-0.054,0.191,-0.052,0.025,0.02,0.295 (active)
TARS2 (UniProt Q9BW92),-0.004,-0.049,-0.041,-0.357 (active),0.03,-0.033,0.009,-0.098,0.015,0.039,-0.487 (active),-0.02,-0.006,-0.084,-0.021,0.044,-0.023,0.041,-0.022,0.004
SMAP (UniProt O00193),-0.035,0.016,-0.015,0.016,-0.069,-0.001,-0.064,0.009,-0.054,0.013,-0.046,-0.154,-0.018,0.005,-0.01,0.02,0.033,0.051,-0.013,-0.016
SPTBN4 (UniProt Q9H254),-0.056,0.009,0.095,-0.005,-0.284,0.039,0.059,-0.035,-0.076,-0.002,-0.036,-0.068,0.014,-0.237,-0.116,-0.202,-0.047,0.158,0.041,0.175
